Source: the supplement of paper PMC11417369
± gives the standard deviation of the averaged measurements. Whole data set: some 25,000 sequences, median “ln(normalized median fluorescence intensity)” near 7.9, cut for the highest 2% near 11. The sample holds the highest values, similar sequences and a random draw of the others, so the mix is not that of the screen.

Each sequence was assayed on PfAP2-I AP2 domain 3 (GST-tagged) (assay: gcPBM binding intensity (ln(normalized median fluorescence intensity)); higher = stronger DNA binding).
How it was run: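 Each value is the highest Masliner-normalised natural-log median intensity across replicate spots of either orientation of a probe. The probes were primer-extended double-stranded 36-bp intergenic genomic sequences on an Agilent 4 × 180k array, alongside negative controls, exposed for 1 h to GST-tagged P. falciparum DNA-binding domains expressed in E. coli. Bound protein was picked up with Alexa488 anti-GST antibody and scanned at 488 nm.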

“AGTATACATTCATTTTGTACTCAATGATTTGATAAC [XGTACX_site6787]” and “CTATTATCGGTTCCTACACACAAATATATATGTCTA [CACACA_site3579]” are within error of each other in “gcPBM binding intensity (ln)” value: 7.63 ± 0.42 for the first, 8.1 ± 0.57 for the second.

“TGTTTTTTTATTTTCACACATAATCCAATTATACAT [CACACA_site6070]” and “TATATATATATGTAATGTACATAAATTTTATACCTT [XGTACX_site6991]” are within error of each other in “gcPBM binding intensity (ln)” value: 8.22 ± 0.55 for the first, 9.27 ± 0.53 for the second.

“ACCATATAATTTTTTTGTACATAATGATTTTTTTTT [XGTACX_site1104]” and “GGTCTAACAACATGCGCACACACATGAATATTCATA [CACACA_site1539]” are within error of each other in “gcPBM binding intensity (ln)” value: 7.99 ± 0.45 for the first, 8.81 ± 0.49 for the second.

Compared with “ATAGTAATGCATAAATATATATTATATATATATATA [XGTACX_negctrl_site576]”, AATAAAAATAATATAGTGCATAATATAAGGAAAAAA is higher in “gcPBM binding intensity (ln)” value: 9.21 ± 0.49 for the first, 11.1 ± 0.49 for the second.

Going from TATATATATATATAAGTGCATATAAAAATCGTTCGT to “AAAAAAAATATACATACATGCATACATAAGTTTCTA [TGCATGCA_site998]”, the “gcPBM binding intensity (ln)” value falls from 10.3 ± 0.11 to 7.55 ± 0.73.

ATATATATATATATAGTGCATAATGTTTTAATAGAT and ACATATAATAAAATAGTGCATTGTTAGTTTTATATA are within error of each other in “gcPBM binding intensity (ln)” value: 11 ± 0.33 for the first, 10.4 ± 0.42 for the second.

Compared with TATATATATATAATAGTGCATAAATAAATATATAAA, “CACTAAATAAGGAAAGTGCATAAAATAAAGGTTATA [GTGCAC_site9793]” is lower in “gcPBM binding intensity (ln)” value: 11.2 ± 0.45 for the first, 10.4 ± 0.26 for the second.

Going from ATATATATATATATAGTGCATAAAATAAGTTTCTAA to GTTGAAATAAAATTAGTGCATATATAAATATATATA, the “gcPBM binding intensity (ln)” value falls from 10.8 ± 0.21 to 10.2 ± 0.17.

ATATATAAATAAATAGTGCATTTTAATATTTAACGT and TAATAAATGTTATTAGTGCATAATAGATAATATATT are within error of each other in “gcPBM binding intensity (ln)” value: 10 ± 0.18 for the first, 10.8 ± 0.64 for the second.

“AAAAGCACCGTTCGTTGTACACTGAAACACTTTTGT [XGTACX_site199]” and “AACATGTTAAAATAAACACACAGCTAAGGTTTTTTT [CACACA_site157]” are within error of each other in “gcPBM binding intensity (ln)” value: 8.2 ± 0.76 for the first, 7.4 ± 0.69 for the second.

“TCTTTTACAAAAGCTATAACATTCACCACATTATAA [GTGCAC_negctrl_site133]” and “CTAGGTATGCTTTAAACATGCAAAAATACAAATTAC [TGCATGCA_site239]” are within error of each other in “gcPBM binding intensity (ln)” value: 7.68 ± 0.65 for the first, 7.97 ± 0.76 for the second.

First: ATAAATCCATGGGTAGTGCGCATTTTTTTTTTTTTT [GTGCAC_site9732]
Second: ACAATGTCATTTGCTAGTACGCATATTGGTTGTAAA [XGTACX_site8924]
The “gcPBM binding intensity (ln)” value of the first is higher: 9.09 ± 0.41 for the first, 7.76 ± 0.24 for the second.

“ATAAAATATCAATACCGTACACAAGCAGGTAAAATA [XGTACX_site3719]” and “TGATTATAAAAGTAGGTGCTACAAAAATTACACATT [GTGCAC_site9530]” are within error of each other in “gcPBM binding intensity (ln)” value: 7.82 ± 0.8 for the first, 8.7 ± 0.45 for the second.

“TATAACATTTTTTTCAAAATAGCTTTAGAAATAAAG [CACACA_negctrl_site718]” and “AAATAATTTATATGTAGTACATGTTGTAGATAATTT [XGTACX_site1031]” are within error of each other in “gcPBM binding intensity (ln)” value: 7.37 ± 0.54 for the first, 8.16 ± 0.28 for the second.

“TTTGTGTATATAACAGTGCAATATTATAAATATAAA [GTGCAC_site9750]” and “CATAATATTAAATCAGTGCAAATATACAGAATAAAT [GTGCAC_site9786]” are within error of each other in “gcPBM binding intensity (ln)” value: 10.5 ± 0.51 for the first, 10.1 ± 0.17 for the second.

TATACGTATTACAGAGTGCAATAAACAGTATATATT and AAAATTATTTAGTAAGTGCAAAAAAAAAAAAAAAAA are within error of each other in “gcPBM binding intensity (ln)” value: 10.9 ± 0.66 for the first, 10.1 ± 0.23 for the second.

First: TTTTGATTAAGTGAATTTTTTTATTTATATAAATAT [TGCATGCA_negctrl_site479]
Second: AAAAAAAATTATGAAGTGCATTAGTGAATTTGATTG
The “gcPBM binding intensity (ln)” value of the first is lower: 7.54 ± 0.56 for the first, 10.9 ± 0.3 for the second.

“CAATTTTACTCATAAACACACATATATATGTTATTA [CACACA_site3152]” and “AAAAAAAAAAAAAGTACACACTTTTGCGTACATGTA [CACACA_site7449]” are within error of each other in “gcPBM binding intensity (ln)” value: 7.66 ± 0.53 for the first, 8.06 ± 0.63 for the second.

Compared with “TGCATTATTTACAAGGTGCGTTACAAATGTGTAACA [GTGCAC_site9442]”, “TATATTATATATATGTGTACATATAAATGTAACAAA [XGTACX_site5025]” is lower in “gcPBM binding intensity (ln)” value: 11.3 ± 0.88 for the first, 7.67 ± 0.34 for the second.

“ATATATTTATTAAGGTGTACAAAAATTATGTTGCAT [XGTACX_site7546]” and “TTAACATAAATATATACACACCAATGATGGCATTTA [CACACA_site4952]” are within error of each other in “gcPBM binding intensity (ln)” value: 8.26 ± 0.35 for the first, 7.51 ± 0.52 for the second.

“TATATATTCATGTGTACACACAAAAAAAAATAAAGT [CACACA_site2207]” and “TTGTATGCTTCCCGACTACATTATGCCATAAATGTA [TGCATGCA_negctrl_site136]” are within error of each other in “gcPBM binding intensity (ln)” value: 8.41 ± 0.65 for the first, 7.92 ± 0.49 for the second.

Going from “AGTGCATACATGAATTGTACTTTAAAATAAATTCTA [XGTACX_site8156]” to “TAAATATATTTCATGACATGCAACTTGTTTTTTTGT [TGCATGCA_site456]”, the “gcPBM binding intensity (ln)” value falls from 9.7 ± 0.52 to 7.63 ± 0.7.

First: TTCTTATTTGTACTAGTGCAATAGAAAATAAATAAA [GTGCAC_site9731]
Second: TAAAATTTGTACATAGTGCAATTTTTTTTTTTTTTT
The “gcPBM binding intensity (ln)” value of the first is higher: 10.9 ± 0.49 for the first, 9.81 ± 0.099 for the second.

In the case of “TTTTTTCTTAAAATTTGTACATAGTGCAATTTTTTT [XGTACX_site5509]”, the “gcPBM binding intensity (ln)” value is reported as 9.5 ± 0.69.
